# gsp ag = agonists of gsp mutant (McCune-Albright syndrome). gsp mutant cells, cAMP HTRF, 30 min. Potency, µM (titrated, usually from 76.9 µM), for inactives: top-dose activation (cAMP increase), usual class: activators. 340,000 tested, 0.13% active; active = well fitted activation curve with a large enough effect; inconclusive = small, poorly fitted or top-dose-only effect, or another doubt; inactive = no such curve, though single readings can be large or run the other way; cell line not stated here;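 also: phosphodiesterase inhibitor Ro 20-1724 added with compounds to block cAMP breakdown; potency is read from the fitted curve at half-maximal effect; nearly all actives have a fitted effect of over 60% in size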
#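 Cells in DMEM/10% FBS with G418 were pretreated with compounds in DMSO plus […] (300 uM stock) for 30 min at 37C. cAMP was measured by HTRF (cAMP-d2 plus anti-cAMP antibody-K) after 30 min at room temperature.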
# RXFP1 antagonist = RXFP1 (human) relaxin receptor antagonism; Q9HBX9; HEK293-RXFP1, relaxin-stimulated cAMP HTRF, 30 min; hits give low values; activity change, negative = inhibition, % at 57.5 µM; 350,000 tested, 0.59% active;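 active = activity change of -60% or lower, but not beyond a set lower limit; inconclusive = change between -60% and -40%, or beyond the set limit; inactive = change above -40%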; also: % is scaled to controls: 0 for no effect and ±100 for the full control effect
# gsp antagonist = antagonizes gsp, the McCune-Albright syndrome mutation. gsp-mutant cells, cAMP HTRF, 30 min. Potency, µM (doses to about 76.9 µM), without a hit: top-dose activity change, negative = inhibition, usual class: inhibitors. 340,000 tested, 0.4% active. AID 624288; calls by dose curve; cell line not stated here;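 also: intracellular cAMP measured with PDE inhibitor Ro 20-1724 present during compound exposure; potency is read from the fitted curve at half-maximal effect; % is scaled to controls: 0 for no effect and ±100 for the full control effect; nearly all actives have a fitted effect of over 65% in size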
#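 G418-selected cells were plated in DMEM/10% FBS for 16-24 h at 37C, then treated with compounds plus the PDE inhibitor […] (300 uM solution added) for 30 min at 37C. Intracellular cAMP was measured by HTRF after 30 min lysis at room temperature.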
# RXFP1 ag = RXFP1 (human) receptor agonism; Q9HBX9; Potency, µM (top dose mostly 57.5 µM), for inactives: at the top dose activation, most hits filed as activators; 370,000 tested, 0.3% active; HEK293T-RXFP1 cAMP TR-FRET, 30 min; response scale: percent of porcine relaxin response, buffer zero; active = well fitted activation curve with a large enough effect; inconclusive = small, poorly fitted or top-dose-only effect; also: potency is read from the fitted curve at half-maximal effect; % is scaled to controls: 0 for no effect and ±100 for the full control effect; nearly all actives have a fitted effect of over 60% in size
#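 HEK293T cells stably expressing RXFP1 were pretreated with the PDE4 inhibitor Ro 20174, exposed to compounds for 30 min at 37C, lysed, and cAMP was read by TR-FRET. Data normalized to buffer (basal) and 29 nM porcine relaxin (100%).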
# ClpP mod = qHTS Assay for Activators of ClpP; purified B. subtilis ClpP, FRET peptide cleavage, 20 min; Potency, µM (top dose mostly 57.5 µM), for inactives: top-dose activity change, negative = active; 340,000 tested, 1.9% active; AID 651965, 2013; active = well fitted falling curve with a large enough effect; inconclusive = small, poorly fitted or top-dose-only effect; inactive = no such curve, though single readings can be large or run the other way; also: potency is read from the fitted curve at half-maximal effect; the source files actives as falling curves though it sought activators and does not explain the sign; nearly all actives have a fitted effect of over 65% in size
# Target sequence (P80244 whole entry, looked up): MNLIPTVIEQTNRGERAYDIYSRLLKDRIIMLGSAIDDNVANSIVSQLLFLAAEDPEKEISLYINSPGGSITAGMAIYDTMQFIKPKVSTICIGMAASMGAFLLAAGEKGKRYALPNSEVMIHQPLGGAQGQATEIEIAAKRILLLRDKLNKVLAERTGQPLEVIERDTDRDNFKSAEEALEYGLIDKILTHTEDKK
#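 Purified B. subtilis ClpP, 10 microg/mL final in Tris/HCl pH8 with KCl, BSA, glycerol and Tween-20, cleaved an Abz/nitrotyrosine-quenched decapeptide. Fluorescence (ex 320, em 430) was read at 0 and 20 min at room temperature. Delta was normalized to 5.8 microM ADEP and DMSO/no-enzyme controls.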
# Akt phos inh = Akt phosphorylation inhibition; Neuro2A IGF-stimulated pAkt S473 HTRF, 20 min; hits give low values; activity change, % for hits at 50 µM; 360,000 tested, 0.32% active; in the data active = activity change below about -80%; inconclusive = mostly about -51% to -80%; also: % is scaled to controls: 0 for no effect and ±100 for the full control effect
#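 Neuro2A cells in DMEM with 0.5% FBS, overnight at 37 deg C, given compound at single 50 µM final, then IGF (6 nM final) for 20 min at 37 deg C. Lysed; phospho-Akt Ser473 by HTRF after 24 h, 665/615 ratio.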
# * = called active by the depositor; i = inactive; ? = inconclusive; / = no result shown; ! = not confirmed by another sample; [ ] = dose if it differs, or a comment. Only some compounds are listed: those with a hit (about 2.7% of all), similar ones and a draw of the others.
SMILES,gsp ag,RXFP1 antagonist,gsp antagonist,RXFP1 ag,ClpP mod,Akt phos inh
NCC12CC3CC(C1)CC(CN)(C3)C2,-34%,-13,5%,1%,0%,i
COc1cccc(CNC(=O)c2ccc(-n3c(C)cc4c3CCC(C)C4)cc2)c1 (configuration not stated),/,-9,/,1%,-3%,/
O=C(NCc1ccncc1)c1ccc(-c2ccc(F)c(F)c2)c2ccoc12,/,/,/,/,4%,i
COc1cccc(CNC(=O)c2cnc(N3CCCCC3)c3ccccc23)c1,/,?,/,25%,-10%,/
COc1cc(OC)c(NC(=O)C(C)n2c(=O)cc(-c3ccccc3)c3c(C)nn(C)c32)cc1Cl (configuration not stated),/,-12,/,1%,32µM*,/
O=C(O)C1CC(O)CN1S(=O)(=O)c1ccc2ccccc2c1 (configuration not stated),-5%[15.4 µM],-12,5%,0%,1%,i
CCOC(=O)N1CCN(C(=O)c2ccc(-n3c(=S)[nH]c4ccccc4c3=O)cc2)CC1,5%,-107*,?,29%,1%,/
COc1ccc(C(=O)N2CCN(C)C(=O)[C@@H]2C)cc1OC1CCN(C(C)=O)CC1,-28%,1,1%,3%,32µM*,i
CCOc1ccc(-n2c(=O)c3c(C)c(C)sc3n(CC(=O)N(CC)Cc3ccccc3)c2=O)cc1,/,0,/,1%,1%,/
COc1ccc2nc(N3CCN(C(=O)c4ccco4)CC3)sc2c1,/,-24,/,-1%,1%,/
Cc1ccc(C=Nc2ccccc2C(N)=O)s1,3%,8,12%,3%,8.9µM*,i
COc1ccc2ccccc2c1CN1CCCC(CO)C1 (configuration not stated),1%,-5,13%,-1%,-10%,-112%*
Cc1nn(C)c2c1c(-c1ccccc1)cc(=O)n2Cc1c(F)cccc1Cl,/,-12,/,-2%,-28%,/
CNC(=S)NNC(=O)Cc1ccc(O)cc1,-7%,/,-15%,-2%,?,i
Nc1nnnn1/N=C/c1ccco1,8%,11,-1%,2%,-1%,-130%*
Cc1cccc(Nc2nnc(-c3ccc(C)c(S(=O)(=O)N4CCN(C)CC4)c3)c3ccccc23)c1,/,-15,/,-1%,-7%,/
CC1C=CCC2C(=O)N(c3cccc(C(=O)N4CCN(c5ccc(F)cc5)CC4)c3)C(=O)C12 (configuration not stated),28µM*,6,-12%,0%,-1%,i
Cc1cccc(CCNC(=O)Cn2ncc3c(=O)oc4ccccc4c32)c1,/,/,/,4%,3%,/
Cn1c(=O)cc(SCC(=O)N2CCOCC2)c2ccc(Cl)cc21,?,22,-19%,4%,-17%,i
CC(C)C1Cc2[nH]c(=O)c(C(=O)O)cc2CO1 (configuration not stated),9%,3,8%,3%,35µM*,i
O=C(OCc1nnc(-c2ccccc2)o1)c1ccc(Br)o1,-3%[15.4 µM],-73*,2%,0%,/,i
Cc1ccc(S(=O)(=O)NCCC(=O)NC(C)CCc2ccccc2)cc1 (configuration not stated),1%[15.4 µM],-62*,-6%,0%,/,i
COc1ccc(CNCC(=O)Nc2cccc(S(N)(=O)=O)c2)cc1,10%[15.4 µM],-14,3%,0%,35µM*,i
C=CCN=c1scc(-c2ccco2)n1/N=C/c1ccc(O)c(O)c1O,16%[15.4 µM],?,-29%,4%,/,i
CCCSc1nc(N)c(C#N)c(-c2ccc(C)cc2)c1C#N,-5%,-4,13%,28%,-17%,-91%*
SMILES,gsp ag,RXFP1 antagonist,gsp antagonist,RXFP1 ag,ClpP mod,Akt phos inh
O=C(c1cnn2c(C(F)F)cc(-c3ccccc3)nc12)N1CCN(Cc2ccc3c(c2)OCO3)CC1,-2%[15.4 µM],-2,-15%,-1%,-3%,i
CCN(CC)S(=O)(=O)c1ccc(N2CCCC2)c(NS(=O)(=O)c2ccc(F)cc2)c1,25µM*,20,-4%,-1%,-2%,i
COc1ccccc1CN(C)CC(=O)c1c(C)[nH]c2ccccc12,/,/,/,/,-18%,/
O=S(=O)(c1ccc2nc(Nc3ccccc3)ccc2c1)N1CCCCC1,9%,-18,0%,0%,/,i
O=C(OC1CC2CC1[C@H]1CCCCN1C2=O)N1CCN(C(=O)c2ccccc2)CC1 (some centres not stated),/,/,/,/,0%,i
O=C(CCN1CCc2ccccc2CC1)c1ccc2c(c1)OCCO2,-16%,-65*,16%,2%,6%,i
COc1ccc(/C=N/Nc2nncn2N)cc1Br,7%[15.4 µM],-5,0%,1%,16µM*,i
O=C(NCc1ccccc1)C(=O)Nc1nc(C23CC4CC(CC(C4)C2)C3)cs1,-2%[15.4 µM],-19,-8%,1%,-6%,i
CCCCNC(=O)c1ccc2nc(-c3cccs3)c(-c3cccs3)nc2c1,/,/,/,/,10%,/
O=C(c1ccc(NS(=O)(=O)c2ccccc2)cc1)N1CCCC1,-1%,5,1%,3%,-2%,-118%*
CCCCC(Sc1ccc2nnc(-c3ccccn3)n2n1)C(=O)O (configuration not stated),/,/,/,/,-6%,/
COc1ccc(C)cc1NC(=O)COC(=O)c1ccccc1SCC(=O)N1CCCC1,-15%,-7,?,4%,28µM*,i
Cc1csc(=O)n1CC(=O)OCC(=O)NNC(=O)c1ccc(Cl)cc1,22%,-3,0%,0%,-1%,i
COc1ccc(/C=N/NC(=O)c2nc(Cl)c(Cl)c(N)c2Cl)cc1COc1ccc(F)cc1F,-37%,-30,-13%,4%,7.9µM*,i
Cc1cc(=O)oc2cc(OCC3CC(c4ccccc4)=NO3)ccc12 (configuration not stated),?,2,5%,2%,28µM*,i
O=C(C[n+]1ccccc1Cl)c1ccc2ccccc2c1,/,/,/,/,-18%,/
Cn1cc(-c2nnc(-c3ccccc3)o2)c2ccccc21,-19%,-11,-5%,5%,14µM*,i
O=C(c1ccc2nc3ccc(Cl)cc3c(=O)n2c1)N1CCOCC1,18%,-8,5%,1%,16µM*,i
N#Cc1ccc(/C=C2/C=Cc3ccccc32)cc1,/,/,/,/,-2%,/
CCOC(=O)COc1c(OC)cc(Cl)cc1C1Nc2ccccc2C(=O)N1c1ccc(F)cc1 (configuration not stated),-30%,13,-19%,2%,32µM*,i
COc1ccc(/C=N/NC(=O)c2nc(Cl)c(Cl)c(N)c2Cl)cc1COc1ccccc1F,?,-16,-14%,3%,206%,i
CN(C)c1ccc(C=Nc2ccc(/C=C3\C=Cc4ccccc43)cc2)cc1,/,/,/,/,-7%,/
C=CCc1cc(Cl)ccc1OCCCNC(C)CC (configuration not stated),-24%,-63*,14%,-1%,-8%,i
